Assay [1] can be described thus: NCI Yeast Anticancer Drug Screen. Data for the rad50 strain (AID 155).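 Also: 0% = growth of vehicle-only cultures of the same strain.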 To be noted: S. cerevisiae rad50 strain growth inhibition, stronger effect = higher value. The procedure, abridged:
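Inhibition values express reduced yeast growth in compound-treated cultures relative to vehicle-treated controls.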

Assay [2] in a line: NCI Yeast Anticancer Drug Screen. Data for the mec2-1 strain (AID 157). To be noted: S. cerevisiae mec2-1 strain, stronger effect = higher value. The procedure, abridged:
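Readout is yeast growth inhibition, normalised to vehicle-treated controls, in the mec2-1 strain exposed to compound.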

Assay [3] is described as follows: NCI Yeast Anticancer Drug Screen. Data for the sgs1 mgt1 strain (AID 161).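 Also: 0% = growth of cultures given vehicle only.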 To be noted: S. cerevisiae sgs1 mgt1 strain, stronger effect = higher value. The procedure, abridged:
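Compounds are added to genetically altered yeast, and growth is compared with cultures given vehicle alone to give percent inhibition.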

A short description of assay [4]: NCI Yeast Anticancer Drug Screen. Data for the cln2 rad14 strain (AID 165).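 Also: 0% = growth equal to vehicle treated cultures.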 To be noted: S. cerevisiae cln2 rad14 strain, stronger effect = higher value. The procedure, abridged:
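Relative to vehicle controls, growth inhibition of compound-treated cln2 rad14 yeast was recorded.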

Assay [5] is described as follows: NCI Yeast Anticancer Drug Screen. Data for the bub3 strain (AID 167). To be noted: S. cerevisiae bub3 mutant strain, stronger effect = higher value. The method in brief:
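Steps: expose the mutant yeast strain to compound; grow alongside vehicle-treated cultures; measure growth; express inhibition against the vehicle cultures.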

A short description of assay [6]: NCI Yeast Anticancer Drug Screen. Data for the mlh1 rad18 strain (AID 175). To be noted: S. cerevisiae mlh1 rad18 strain growth inhibition, stronger effect = higher value. The procedure, abridged:
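Test agents were incubated with a yeast strain of defined genotype (DNA damage repair defect). Inhibition of growth was derived by comparison with vehicle-exposed cultures.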

Setting [7] is: at 5.0 µM (retest, dose inferred, filed as 0.5).
The mark [8] stands for this setting: at 50.0 µM (retest, dose inferred, filed as 5.0).

Compounds without any hit were thinned out: in the full panel of roughly 79,000, 15% have a hit. Values without a mark were called inactive. Active and inactive are the calls of the source. Rule as the data show it: active = growth inhibition above about 70%; inactive = the rest.

As for `COC(=O)c1nnn(-c2ccc(S(N)(=O)=O)cc2)c1C(=O)c1ccc(Cl)c(Cl)c1`, the growth inhibition in assay [1] (setting [7]) was 1%; in assay [1] (setting [8]), 98% (active); in assay [1] (at 50.0 µM) it was 98.5% (active); in assay [2] (setting [7]) it was 22%; in assay [2] (setting [8]), 99% (active); in assay [2] (at 50.0 µM) it was 98% (active). The growth inhibition in assay [3] (setting [7]) is 20%; in assay [3] (setting [8]), 99% (active); in assay [3] (at 50.0 µM) it was 98.2% (active); in assay [4] (setting [7]), 19%; in assay [4] (setting [8]), 98% (active); in assay [4] (at 50.0 µM), 96% (active). In addition, the growth inhibition was 30% in assay [5] (setting [7]); 99% (active) in assay [5] (setting [8]); 94.8% (active) in assay [5] (at 50.0 µM); 22% in assay [6] (setting [7]); 99% (active) in assay [6] (setting [8]); 98.3% (active) in assay [6] (at 50.0 µM).
Turning to `N#Cc1ccc(Oc2nc3ccccc3nc2-c2ccccc2)cc1`, the growth inhibition in assay [1] (setting [7]) was 0%; in assay [1] (setting [8]) it was 21%; in assay [1] (at 50.0 µM), 38.2%; in assay [2] (setting [7]), -4%; in assay [2] (setting [8]), 39%; in assay [2] (at 50.0 µM) it was 22.2%. Further, the growth inhibition is 12% in assay [3] (setting [7]); 52% in assay [3] (setting [8]); 33.9% in assay [3] (at 50.0 µM); -6% in assay [4] (setting [7]); 23% in assay [4] (setting [8]); 62.8% in assay [4] (at 50.0 µM). Also, the growth inhibition in assay [5] (setting [7]) was 5%; in assay [5] (setting [8]), 86% (active); in assay [5] (at 50.0 µM), 27.8%; in assay [6] (setting [7]), -4%; in assay [6] (setting [8]) it was 27%; in assay [6] (at 50.0 µM), 53.5%.
As for `O=[N+]([O-])c1ccc2c(c1)/C(=C/c1ccc(O)cc1)c1ccccc1-2`, the growth inhibition is 9% in assay [1] (setting [7]); 86% (active) in assay [1] (setting [8]); 88.3% (active) in assay [1] (at 50.0 µM); 1% in assay [2] (setting [7]); 82% (active) in assay [2] (setting [8]); 88.8% (active) in assay [2] (at 50.0 µM). The growth inhibition in assay [3] (setting [7]) was 2%; in assay [3] (setting [8]), 82% (active); in assay [3] (at 50.0 µM), 91.3% (active); in assay [4] (setting [7]), -2%; in assay [4] (setting [8]), 84% (active); in assay [4] (at 50.0 µM) it was 86.8% (active). In addition, the growth inhibition was -2% in assay [5] (setting [7]); 85% (active) in assay [5] (setting [8]); 88.6% (active) in assay [5] (at 50.0 µM); 6% in assay [6] (setting [7]); 83% (active) in assay [6] (setting [8]); 88.8% (active) in assay [6] (at 50.0 µM).
In the case of `CC(C)(C)C(=O)CC(=O)C(F)(F)C(F)(F)C(F)(F)F.CC(C)(C)C(=O)CC(=O)C(F)(F)C(F)(F)C(F)(F)F.CC(C)(C)C(=O)CC(=O)C(F)(F)C(F)(F)C(F)(F)F.[Gd]`, the growth inhibition in assay [1] (setting [7]) is -7%; in assay [1] (setting [8]), 79% (active); in assay [1] (at 50.0 µM), 89.3% (active); in assay [2] (setting [7]) it was -9%; in assay [2] (setting [8]), 85% (active); in assay [2] (at 50.0 µM) it was 91.4% (active). For the same compound, the growth inhibition in assay [3] (setting [7]) was 3%; in assay [3] (setting [8]), 82% (active); in assay [3] (at 50.0 µM) it was 90.7% (active); in assay [4] (setting [7]), 9%; in assay [4] (setting [8]) it was 87% (active); in assay [4] (at 50.0 µM), 82.7% (active). For the same compound, the growth inhibition in assay [5] (setting [7]) is -17%; in assay [5] (setting [8]), 96% (active); in assay [5] (at 50.0 µM), 89.2% (active); in assay [6] (setting [7]), -7%; in assay [6] (setting [8]), 93% (active); in assay [6] (at 50.0 µM), 88.8% (active).
As for `Cc1ccc(S(=O)(=O)OCC(C)(C)C)cc1`, the growth inhibition is -152% in assay [1] (setting [7]); -169% in assay [1] (setting [8]); 8.4% in assay [1] (at 50.0 µM); -48% in assay [2] (setting [7]); -59% in assay [2] (setting [8]); 2.05% in assay [2] (at 50.0 µM). The growth inhibition in assay [3] (setting [7]) is -63%; in assay [3] (setting [8]), -69%; in assay [3] (at 50.0 µM), -2.7%; in assay [4] (setting [7]), -61%; in assay [4] (setting [8]) it was -83%; in assay [4] (at 50.0 µM), -29.6%. Besides, the growth inhibition was -57% in assay [5] (setting [7]); 5% in assay [5] (setting [8]); 86.8% (active) in assay [5] (at 50.0 µM); -125% in assay [6] (setting [7]); -127% in assay [6] (setting [8]); 14.5% in assay [6] (at 50.0 µM).
For `ClC(Cl)(Cl)/C=C/c1cnc2ccccc2n1`, the growth inhibition was 2% in assay [1] (setting [7]); 99% (active) in assay [1] (setting [8]); 15.6% in assay [1] (at 50.0 µM); 1% in assay [2] (setting [7]); 99% (active) in assay [2] (setting [8]); 5.95% in assay [2] (at 50.0 µM). Further, the growth inhibition is 1% in assay [3] (setting [7]); 99% (active) in assay [3] (setting [8]); 49.3% in assay [3] (at 50.0 µM); -3% in assay [4] (setting [7]); 99% (active) in assay [4] (setting [8]); -2% in assay [4] (at 50.0 µM). For the same compound, the growth inhibition in assay [5] (setting [7]) was -3%; in assay [5] (setting [8]), 99% (active); in assay [5] (at 50.0 µM), 85.7% (active); in assay [6] (setting [7]), 3%; in assay [6] (setting [8]) it was 99% (active); in assay [6] (at 50.0 µM), 30.2%.
Take `CN1C(=O)[C@@H]2N(N(C)C1=O)[C@@]1(Br)C(=O)N(C)C(=O)[C@@]21Br`: the growth inhibition is 18% in assay [1] (setting [7]); 78% (active) in assay [1] (setting [8]); 92.5% (active) in assay [1] (at 50.0 µM); 4% in assay [2] (setting [7]); 57% in assay [2] (setting [8]); 79% (active) in assay [2] (at 50.0 µM). Moreover, the growth inhibition in assay [3] (setting [7]) is 18%; in assay [3] (setting [8]), 84% (active); in assay [3] (at 50.0 µM), 87.8% (active); in assay [4] (setting [7]) it was 4%; in assay [4] (setting [8]), 24%; in assay [4] (at 50.0 µM) it was 67.8%. The growth inhibition in assay [5] (setting [7]) was 1%; in assay [5] (setting [8]) it was 53%; in assay [5] (at 50.0 µM), 94.5% (active); in assay [6] (setting [7]) it was 14%; in assay [6] (setting [8]) it was 91% (active); in assay [6] (at 50.0 µM), 97.8% (active).
As for `C/C=C(\C)CC/C=C/CO[Si](C)(C)C(C)(C)C`, the growth inhibition was -19% in assay [1] (setting [7]); -19% in assay [1] (setting [8]); -4.15% in assay [1] (at 50.0 µM); -2% in assay [2] (setting [7]); -19% in assay [2] (setting [8]); 8.7% in assay [2] (at 50.0 µM). Further, the growth inhibition in assay [3] (setting [7]) is -13%; in assay [3] (setting [8]), 13%; in assay [3] (at 50.0 µM), 5.25%; in assay [4] (setting [7]), 11%; in assay [4] (setting [8]), -4%; in assay [4] (at 50.0 µM), 53.6%. Moreover, the growth inhibition in assay [5] (setting [7]) is 7%; in assay [5] (setting [8]) it was -11%; in assay [5] (at 50.0 µM), 2.8%; in assay [6] (setting [7]), -16%; in assay [6] (setting [8]) it was -8%; in assay [6] (at 50.0 µM), 5.75%.
In the case of `O=C1OC(c2ccccc2)=N/C1=C\c1ccc(Oc2ccc(Cl)c(Cl)c2)cc1`, the growth inhibition in assay [1] (setting [7]) was 8%; in assay [1] (setting [8]), 8%; in assay [1] (at 50.0 µM), 69.4%; in assay [2] (setting [7]) it was 14%; in assay [2] (setting [8]), 14%; in assay [2] (at 50.0 µM), 61.5%. The growth inhibition was 0% in assay [3] (setting [7]); 0% in assay [3] (setting [8]); 74.8% (active) in assay [3] (at 50.0 µM); -2% in assay [4] (setting [7]); -2% in assay [4] (setting [8]); 46% in assay [4] (at 50.0 µM). Also, the growth inhibition in assay [5] (setting [7]) is -1%; in assay [5] (setting [8]), -1%; in assay [5] (at 50.0 µM) it was 69.7%; in assay [6] (setting [7]), -4%; in assay [6] (setting [8]), -4%; in assay [6] (at 50.0 µM), 52.4%.
For the compound `COc1ccc(C(c2c(O)c3ccccc3oc2=O)N2CCOCC2)cc1` (stereo not given), the growth inhibition in assay [1] (setting [7]) is -30%; in assay [1] (setting [8]), -14%; in assay [1] (at 50.0 µM), -8.2%; in assay [2] (setting [7]), -10%; in assay [2] (setting [8]), -6%; in assay [2] (at 50.0 µM), -3.1%. Moreover, the growth inhibition in assay [3] (setting [7]) was -13%; in assay [3] (setting [8]), -29%; in assay [3] (at 50.0 µM), -34.9%; in assay [4] (setting [7]), -19%; in assay [4] (setting [8]), -17%; in assay [4] (at 50.0 µM), 76.5% (active). The growth inhibition in assay [5] (setting [7]) was -14%; in assay [5] (setting [8]), 22%; in assay [5] (at 50.0 µM), -14%; in assay [6] (setting [7]) it was -34%; in assay [6] (setting [8]) it was -30%; in assay [6] (at 50.0 µM), -12%.
